# From PubChem BioAssay AID1159580 (chemical genetic matrix, 2015)
# Screen size: about 5,500 compounds; about 2,000 (36%) were called active. Another 18% or so got no clear call; they are omitted. Some of the results follow. Values without a mark were called inactive. Cut-off read from the data, not from the text of the source: active = normalized growth mostly below about 0.91 (no sharp cut-off); inconclusive = no clear call, values can overlap the other calls; inactive = mostly above about 0.92.
# Assay: chemical genetic growth profiling, strain panel (AID 1159580);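 note: tested at 20 µM; growth read once vehicle control cultures reached saturation at 30 °C; 1 = growth at the plate median or of vehicle wells; lower values mean less growth of the strain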
# Details: S. cerevisiae deletion strains, growth OD
smiles,measurement,setting,value
O=C(CCN1CCCCC1)c1ccc(-c2ccccc2)cc1,normalized growth,"locus YAR019C, strain CDC15, hits give low values",0.97
same,normalized growth,"locus YBL105C, strain PKC1, hits give low values",0.975
same,normalized growth,"locus YBR135W, strain CKS1, hits give low values",0.984
same,normalized growth,"locus YBR136W, strain MEC1, hits give low values",0.981
same,normalized growth,"locus YBR160W, strain CDC28, hits give low values",0.987
same,normalized growth,"locus YDL017W, strain CDC7, hits give low values",0.982
same,normalized growth,"locus YDL028C, strain MPS1, hits give low values",0.984
same,normalized growth,"locus YDL108W, strain KIN28, hits give low values",0.979
same,normalized growth,"locus YDL132W, strain cdc53, hits give low values",0.977
same,normalized growth,"locus YDL214C, strain PRR2, hits give low values",0.909
same,normalized growth,"locus YDR052C, strain DBF4, hits give low values",0.977
same,normalized growth,"locus YDR054C, strain cdc34, hits give low values",0.966
same,normalized growth,"locus YDR226W, strain ADK1, hits give low values",0.983
same,normalized growth,"locus YDR477W, strain SNF1, hits give low values",0.785
same,normalized growth,"locus YER123W, strain YCK3, hits give low values",0.892
same,normalized growth,"locus YER133W, strain GLC7, hits give low values",0.961
same,normalized growth,"locus YFL009W, strain cdc4, hits give low values",0.98
same,normalized growth,"locus YFL029C, strain CAK1, hits give low values",0.978
same,normalized growth,"locus YFR003C, strain YPI1, hits give low values",0.979
same,normalized growth,"locus YFR019W, strain FAB1, hits give low values",0.961
same,normalized growth,"locus YFR028C, strain CDC14, hits give low values",0.976
same,normalized growth,"locus YGR040W, strain KSS1, hits give low values",0.839
same,normalized growth,"locus YGR052W, strain FMP48, hits give low values",0.625
same,normalized growth,"locus YGR092W, strain DBF2, hits give low values",0.193 (active)
same,normalized growth,"locus YHR030C, strain SLT2, hits give low values",0.567 (active)
same,normalized growth,"locus YHR079C, strain IRE1, hits give low values",0.691
same,normalized growth,"locus YHR082C, strain KSP1, hits give low values",0.811
same,normalized growth,"locus YHR205W, strain SCH9, hits give low values",0.471 (active)
same,normalized growth,"locus YIL147C, strain SLN1, hits give low values",0.977
same,normalized growth,"locus YJL095W, strain BCK1, hits give low values",0.689
same,normalized growth,"locus YJL128C, strain PBS2, hits give low values",0.866
same,normalized growth,"locus YJL157C, strain FAR1, hits give low values",0.925
same,normalized growth,"locus YJR016C, strain ILV3, hits give low values",0.98
same,normalized growth,"locus YJR066W, strain TOR1 (second series), hits give low values",0.898
same,normalized growth,"locus YJR066W, strain TOR1, hits give low values",0.733
same,normalized growth,"locus YKL048C, strain ELM1, hits give low values",0.699 (active)
same,normalized growth,"locus YKL067W, strain YNK1, hits give low values",0.93
same,normalized growth,"locus YKL101W, strain HSL1, hits give low values",0.454 (active)
same,normalized growth,"locus YKL193C, strain SDS22, hits give low values",0.976
same,normalized growth,"locus YLR113W, strain HOG1, hits give low values",0.642 (active)
same,normalized growth,"locus YLR133W, strain CKI1, hits give low values",0.908
same,normalized growth,"locus YLR403W, strain SFP1, hits give low values",0.755
same,normalized growth,"locus YML070W, strain DAK1, hits give low values",0.909
same,normalized growth,"locus YMR001C, strain CDC5, hits give low values",0.972
same,normalized growth,"locus YMR205C, strain PFK2 (second series), hits give low values",0.941
same,normalized growth,"locus YMR277W, strain FCP1, hits give low values",0.974
same,normalized growth,"locus YNL006W, strain LST8, hits give low values",0.983
same,normalized growth,"locus YNL020C, strain ARK1, hits give low values",0.822
same,normalized growth,"locus YNL161W, strain CBK1, hits give low values",0.991
same,normalized growth,"locus YNL207W, strain RIO2, hits give low values",0.971
same,normalized growth,"locus YNL222W, strain SSU72, hits give low values",0.977
same,normalized growth,"locus YNL307C, strain MCK1 (second series), hits give low values",0.246 (active)
same,normalized growth,"locus YOL078W, strain AVO1, hits give low values",0.98
same,normalized growth,"locus YOL136C, strain PFK27, hits give low values",0.896
same,normalized growth,"locus YOR061W, strain CKA2, hits give low values",0.805
same,normalized growth,"locus YOR119C, strain RIO1, hits give low values",0.757
same,normalized growth,"locus YOR231W, strain MKK1, hits give low values",0.782
same,normalized growth,"locus YOR329C, strain SCD5, hits give low values",0.976
same,normalized growth,"locus YPL031C, strain PHO85, hits give low values",0.79
same,normalized growth,"locus YPL153C, strain RAD53, hits give low values",0.872
same,normalized growth,"locus YPL204W, strain HRR25, hits give low values",0.889
same,normalized growth,"locus YPL209C, strain IPL1, hits give low values",0.981
same,normalized growth,"locus YPL256C, strain CLN2, hits give low values",0.684 (active)
same,normalized growth,"locus YPR025C, strain CCL1, hits give low values",0.982
same,normalized growth,"locus YPR106W, strain ISR1, hits give low values",0.989
same,normalized growth,"locus YPR111W, strain DBF20, hits give low values",0.97
same,normalized growth,"strain NNK1, hits give low values",0.966
same,normalized growth,"strain TSCII, hits give low values",0.97
